Results: PubChem BioAssay (Tox21)
Several values for one entry are separate records, joined by “and”; a condition that tells them apart may be missing. Equal values may be shown once. Results filed as inconclusive are left out. A structure can be active in one record and inactive in another. Activity calls are given as the source filed them. Calls come from the whole dose curve; as a rule, active = well fitted cell-killing curve with a large enough effect in the repeat runs; inconclusive = weak or mixed curves, or effect the other way; inactive = no such curve, though single readings can be large or run the other way.

Assay: qHTS assay for identifying genotoxic compounds that show differential cytotoxicity against isogenic chicken DT40 cell lines with known DNA damage response pathways - wild type cell line (AID 743012); note: nearly all actives have a fitted effect of over 60% in size
Conditions: DT40 wild type chicken cells viability, CellTiter-Glo, 40 h; series mostly up to 68.4 µM; activity change, negative = cytotoxicity: at the top concentration
How it was run: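 Parental DNA repair-proficient DT40 cells, 300 per well, were pre-incubated ~0.5 h at 37 C/5% CO2, pin-dosed with compounds in DMSO, then incubated 40 h. Viability was read as CellTiter-Glo luminescence after 30 min at room temperature.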
% is set by controls: 0 for no effect and ±100 for the full control effect; potency is the fitted concentration of half-maximal effect.

SMILES	Potency	activity change, negative = cytotoxicity
C=CC(=O)Nc1cc2c(Nc3ccc(F)c(Cl)c3)ncnc2cc1OCCCN1CCOCC1	5.31 µM (active)	
O=S(=O)(O)c1ccccc1/C=C/c1ccc(-c2ccc(/C=C/c3ccccc3S(=O)(=O)O)cc2)cc1		10.7% (inactive)
CCc1ccc(Br)cc1		2.06% [at 95 µM] (inactive)
CCCCC(CC)COC(=O)CCCCC(=O)OCc1ccccc1 (centres undefined)		-14.5% (inactive)
CN1CCN2c3ccccc3Cc3ccccc3C2C1 (centres undefined)	13.3 µM (active)	
O=[N+]([O-])c1ccc(O)cc1C(F)(F)F	27.3 µM (active)	
CCN(CC)C(=O)c1cc(S(=O)(=O)Cc2ccccc2)c(N2CCC(c3ccccc3)CC2)cc1N(CC)CCN(C)C	5.96 µM (active) and 17 µM (active)	
Oc1ccccc1O	24.6 µM (active) and 30.6 µM (active)	
CCCCCC/C=C\CCCCCCCC(=O)O		17.9% (inactive)
C=CC(=O)OCCOC(=O)C=C	7.7 µM (active)	
NC(=O)c1cccc([N+](=O)[O-])c1		4.91% (inactive)
Oc1c(I)cc(Cl)c2cccnc12	18.8 µM (active) and 15.3 µM (active)	
Cc1cccc2cccnc12		-9.86% (inactive)
c1ccsc1		-10.7% (inactive)
COC(=O)C1=C(C)NC(C)=C(C(=O)OCCN2CCN(C(c3ccccc3)c3ccccc3)CC2)C1c1cccc([N+](=O)[O-])c1 (centres undefined)	5.31 µM (active)	
O=C(O)[C@H](O)[C@@H](O)[C@H](O[C@@H]1O[C@H](CO)[C@H](O)[C@H](O)[C@H]1O)[C@H](O)CO		2.85% [at 31.4 µM] (inactive)
COC1=C(OC)C(=O)C(CCCCCCCCCCO)=C(C)C1=O	8.41 µM (active)	
CC(C)(C)c1ccc(C(O)CCCN2CCC(C(O)(c3ccccc3)c3ccccc3)CC2)cc1 (centres undefined)	4.22 µM (active) and 3.76 µM (active)	
CCCCC(CC)CN1CN(CC(CC)CCCC)CC(C)(N)C1 (centres undefined)	10.1 µM (active)	
Cc1c2ccccc2c(C)c2c1ccc1ccccc12	30.3 µM (active) and 3.06 µM (active)	
CC/C=C\CCCCCO		6.39% (inactive)
O=C1c2ccccc2C(=O)N1SC1CCCCC1	15.3 µM (active) and 5.45 µM (active)	
COC(=O)c1ccccc1C		4.92% (inactive)

Assay: qHTS assay for identifying genotoxic compounds that show differential cytotoxicity against isogenic chicken DT40 cell lines with known DNA damage response pathways - Rev3 mutant cell line (AID 743014); note: nearly all actives have a fitted effect of over 55% in size
Conditions: chicken DT40 Rev3-/- viability, CellTiter-Glo, 40 h; series mostly up to 68.4 µM; activity, negative = cytotoxicity: at the top concentration

SMILES	Potency	activity, negative = cytotoxicity
C=CC(=O)Nc1cc2c(Nc3ccc(F)c(Cl)c3)ncnc2cc1OCCCN1CCOCC1	8.41 µM (active)	
O=S(=O)(O)c1ccccc1/C=C/c1ccc(-c2ccc(/C=C/c3ccccc3S(=O)(=O)O)cc2)cc1		-21% (inactive)
CCc1ccc(Br)cc1		-4.4% [at 95 µM] (inactive)
CCCCC(CC)COC(=O)CCCCC(=O)OCc1ccccc1 (centres undefined)		-36.2% (inactive)
CN1CCN2c3ccccc3Cc3ccccc3C2C1 (centres undefined)	26.6 µM (active)	
O=[N+]([O-])c1ccc(O)cc1C(F)(F)F	27.3 µM (active)	
CCN(CC)C(=O)c1cc(S(=O)(=O)Cc2ccccc2)c(N2CCC(c3ccccc3)CC2)cc1N(CC)CCN(C)C	11.9 µM (active) and 13.5 µM (active)	
Oc1ccccc1O	19.6 µM (active) and 54.5 µM (active)	
CCCCCC/C=C\CCCCCCCC(=O)O		0.31% (inactive)
C=CC(=O)OCCOC(=O)C=C	7.7 µM (active)	
NC(=O)c1cccc([N+](=O)[O-])c1		5.19% (inactive)
Oc1c(I)cc(Cl)c2cccnc12	11.9 µM (active) and 15.3 µM (active)	
Cc1cccc2cccnc12		3.74% (inactive)
c1ccsc1		-5.59% (inactive)
COC(=O)C1=C(C)NC(C)=C(C(=O)OCCN2CCN(C(c3ccccc3)c3ccccc3)CC2)C1c1cccc([N+](=O)[O-])c1 (centres undefined)	8.41 µM (active)	
O=C(O)[C@H](O)[C@@H](O)[C@H](O[C@@H]1O[C@H](CO)[C@H](O)[C@H](O)[C@H]1O)[C@H](O)CO		0.0199% [at 31.4 µM] (inactive)
CC1(C)CCC[C@]2(C)[C@H]3CC(=O)O[C@]3(C)CC[C@@H]12	61.1 µM (active)	
COC1=C(OC)C(=O)C(CCCCCCCCCCO)=C(C)C1=O	13.3 µM (active)	
CC(C)(C)c1ccc(C(O)CCCN2CCC(C(O)(c3ccccc3)c3ccccc3)CC2)cc1 (centres undefined)	inactive and 9.44 µM (active)	
CCCCC(CC)CN1CN(CC(CC)CCCC)CC(C)(N)C1 (centres undefined)	12.7 µM (active)	
COc1ccc(-c2coc3cc(O)ccc3c2=O)cc1	30.6 µM (active)	
Cc1c2ccccc2c(C)c2c1ccc1ccccc12	15.2 µM (active) and 2.73 µM (active)	
CCCCCC(C)OC(=O)COc1ccc(Cl)c2cccnc12 (centres undefined)		-24.4% (inactive)
CC/C=C\CCCCCO		7.62% (inactive)
O=C1c2ccccc2C(=O)N1SC1CCCCC1	6.85 µM (active) and 5.45 µM (active)	
COC(=O)c1ccccc1C		5.48% (inactive)
